15 molecules from PubChem BioAssay AID588675 (Johns Hopkins Ion Channel Center, 2011) can be followed below.

The structures appear in SMILES notation. Out of some 310,000 compounds screened, about 1,900 (0.61%) were called active. The sample holds actives, similar compounds and a random draw of the others, so the mix is not that of the screen.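 Rule for the calls: active = plate-corrected calcium response at least 3 library SD above typical, normal starting fluorescence, not activating the receptor alone; inactive = the rest.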

Chain of Mas-related G-protein coupled receptor member X1 (Homo sapiens) (Q96LB2 whole entry, looked up): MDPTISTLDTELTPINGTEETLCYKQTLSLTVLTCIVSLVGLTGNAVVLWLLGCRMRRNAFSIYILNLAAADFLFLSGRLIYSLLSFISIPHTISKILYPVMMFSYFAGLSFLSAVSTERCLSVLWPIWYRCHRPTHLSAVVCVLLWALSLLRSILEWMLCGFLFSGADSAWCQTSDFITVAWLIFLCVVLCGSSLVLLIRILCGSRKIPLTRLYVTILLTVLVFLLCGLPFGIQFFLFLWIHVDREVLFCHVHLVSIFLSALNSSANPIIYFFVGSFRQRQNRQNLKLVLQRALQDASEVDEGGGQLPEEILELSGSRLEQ

The experiment concerns the target Mas-related G-protein coupled receptor member X1 (Homo sapiens) (UniProt Q96LB2). Kind of experiment: positive allosteric modulators of MrgX1, primary screen, HEK293 cells, Fluo-4 calcium flux (AID 588675).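 For B-score: peak minus trough fluorescence over baseline measured at the second addition.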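 Note: compound read alongside a low EC10 to EC30 dose of BAM8-22 agonist.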 The following applies: MrgX1-HEK293, Fluo-4 calcium flux, FDSS, at 10 µM; stronger effect = higher value. Background: A change in cytosolic calcium serves as a functional read-out for many receptors and channels.
Consider `CC[C@H]1CC2CN3CCc4c([nH]c5ccccc45)C(C(=O)OC)(C2)C13` (stereo not given in full), for which the B-score was 13 (active).

As to `CN(C)C(=O)Oc1ccc(OCc2cccc[n+]2C)cc1`, the B-score result was “inactive”. In the case of `CCOc1cccc(=NC2CCCCC2)c2c(C)[nH]c(C)c12`, the B-score entry was “inactive”. `COC(=O)CN1C(=O)C2(C(C(=O)OC)=C(N)Oc3ccccc32)C2=C1CC(C)(C)CC2=O` (stereo not given): the B-score result was “inactive”.

For the molecule `CCOC(=O)CC1=C(C(=O)OCC)C2(C(=O)N1)C(C(=O)OC)=C(N)Oc1ccccc12` (stereo not given), the B-score result was “inactive”. As to `CN(C)C(=O)Oc1ccc2c(c1)O/C(=C\c1ccccc1)C2=O`, the B-score entry was “inactive”. For the molecule `CN1CCc2cc3c(cc2[C@H]1[C@@H]1OC(=O)c2c1ccc1c2OCO1)OCO3`, the B-score entry was “inactive”.

Take `Cc1nc2ccccn2c1P(=S)(N1CCCCC1)N1CCCCC1`: the B-score is 13.5 (active). On to `CC1CCCCN1Cc1cccnc1` (stereo not given), for which the B-score result is “inactive”.

For `COc1ccc(S(=O)(=O)NCc2ccc(C(=O)N3CCC4(CC3)OCCO4)cc2)cc1`, the B-score result was “inactive”. As for `c1ccc(CC2CCCCN2)cc1` (stereo not given), the B-score entry was “inactive”.

For the molecule `O=Cc1cn(Cc2ccc(F)cc2Cl)c2ccccc12`, the B-score entry was “inactive”. Take `C=CCN1C(=O)C2(C(C(=O)OCC)=C(N)Oc3c2c(=O)oc2ccccc32)c2ccccc21` (stereo not given): the B-score was 27.7 (active). For the molecule `Cc1ccc(-c2nn(CCC#N)cc2C(=O)O)cc1C`, the B-score entry is “inactive”. Turning to `O=C(COC(=O)c1ccccc1)Nc1ccc(Cl)cc1C(=O)c1ccccc1`, the B-score result is “inactive”.
